# KLF5 inh: kruppel-like factor 5 inhibition | AID 1700 | 290,000 tested, 0.23% active | DLD-1 KLF5 promoter-luciferase reporter, luminescence | inhibition, % at 5 µM;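 active = inhibition above a per-plate limit of that plate's mean compound inhibition plus 3 SD, cut at about 60% in these data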;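 note: 0% = DMSO wells and 100% = LY294002 at 200 µM; higher means less KLF5 promoter-driven luciferase light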
# aSyn UTR inh: MLPCN primary screen, SNCA 5' untranslated region. inhibition, % (tested at 7.5 µM). 300,000 tested, 0.82% active. alpha-synuclein 5'UTR reporter, inhibitor activity; in the data active = inhibition above about 60%; inconclusive = no clear call, values can overlap the other calls;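 note: H4 neuroglioblastoma cells stably carrying SNCA 5'UTR luciferase fusion; 0% = DMSO wells and 100% = positive control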
# APP 5UTR inh: APP translation inhibition; inhibition, % at 2 µM; SH-SY5Y APP 5'UTR-luciferase reporter, luminescence; 190,000 tested, 0.82% active; AID 1285;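 active = inhibition above a set limit, derived from the sample mean plus 3 SD, cut at about 45% in these data; inconclusive = one replicate passes the limit while the other fails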
# BaF3 parental: parental Ba/F3 viability inhibition as JAK2V617F counter-screen. CellTiter-Glo ATP luminescence. inhibition, % at 5.6 µM. 220,000 tested, 1.1% active. AID 1486;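 active = inhibition above a per-campaign cutoff, the mean inhibition of all tested compounds plus 3 SD, cut at about 27% in these data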;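 note: 0% = DMSO wells and 100% = JAK Inhibitor I control wells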
# IEC-6 tox: IEC-6 cytotoxicity, counter-screen for KLF5 inhibitors | luminescence viability | inhibition, % at 5 µM | 290,000 tested, 0.78% active; in the data active = inhibition above about 22%;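 note: 0% = plate median of test compound wells and 100% = cytotoxic reference compound wells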
# Ba/F3 V617F tox: reduce viability of Ba/F3 cells dependent on JAK2V617F; 220,000 tested, 1.1% active; inhibition, % at 5.6 µM; Ba/F3 EpoR-JAK2V617F viability, ATP luminescence;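 active = inhibition above the campaign mean plus 3 SD over all tested compounds, cut at about 24% in these data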;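 note: cytokine-independent growth of Ba/F3 cells driven by EpoR plus mutant JAK2; 0% = DMSO-treated cells and 100% = JAK inhibitor I control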
# * hit, by the source's call; ? = inconclusive; . = not tested or not shown. Hits are enriched below; roughly 2.1% of the tested compounds scored in any of these assays.
SMILES,KLF5 inh,aSyn UTR inh,APP 5UTR inh,BaF3 parental,IEC-6 tox,Ba/F3 V617F tox
CCS(=O)(=O)c1ccc(O)c(NC(=O)c2cc(OC)c(OC)c(OC)c2)c1,-20,7,-5,-1,-5,-2
Oc1ccccc1CN1CCC(C(O)(c2ccccc2)c2ccccc2)CC1,-9,5,-5,8,6,-3
C[C@H]1COC2=C1C(=O)C(=O)c1c2ccc2c1CCCC2(C)C,-6,102*,2,-6,-1,-2
Cc1cc(/C=N/n2cnnc2)c(C)n1-c1ccc(Cl)cc1,-2,16,-3,5,7,6
COc1ccc(/C=c2/sc3n(c2=O)C(c2ccccc2OC)C2=C(N=3)c3ccccc3CC2)cc1O (centres undefined),6,94*,84*,29*,-2,11
CN1C/C(=C/c2cccnc2)C(=O)/C(=C/c2cccnc2)C1,1,.,89*,2,-1,1
C/C(=N\Nc1nc(-c2ccccn2)nc2ccccc12)c1ccc(F)cc1,7,75*,.,0,3,0
Cc1onc(-c2ccccc2Cl)c1C(=O)N1CCN(C=O)CC1,-13,8,.,.,-1,.
Cc1nn(Cc2ccc(C(=O)Nc3nccs3)cc2)c(C)c1Cl,56,40,1,43*,13,39*
Cc1ccc(-c2csc(=Nc3cccnc3)n2CCCN2CCCC2=O)cc1C,24,32,11,54*,-2,64*
COC(=O)c1cn(C(=O)c2ccc(C)cc2C)c2ccccc12,1,-29,54*,9,6,5
O=C(N/N=C/c1ccc2c(c1)OCO2)c1cc(-c2ccccc2Cl)nc2ccccc12,-11,22,5,6,5,3
CCCCC(=O)N/N=C/c1ccc(Sc2cccc3cccnc23)o1,-22,38,-1,2,7,0
Cc1ccc(NC(=O)/C=C/c2ccc([N+](=O)[O-])s2)c(C)c1,-9,-93,93*,-2,-1,11
COCc1cc(CN2CCCC2)c(O)c2ncccc12,2,?,20,59*,-2,72*
FC(F)Oc1ccc(C2N=C(c3ccccc3)NO2)cc1 (centres undefined),-87,-199,.,.,-13,.
Cc1ccc(NC(=O)c2cc(N3C(=O)C=CC3=O)ccc2Cl)cc1C,-47,-17,45*,5,-4,-1
O=C1C=CC(=O)C(C2=C3C(=O)N(CCc4ccccc4)CC(=O)N3CCC2)=C1,4,24,65*,-1,-1,-5
Cc1c(CCC(=O)NCC(=O)NCC(=O)O)c(=O)oc2cc3oc4c(c3cc12)CCCC4,3,-3,.,.,4,.
COc1ccc(O)c(C(=O)CC(=O)c2ccc(F)cc2)c1,-121,73*,-149,2,-2,0
CCCCCC(=O)NC(=S)Nc1ccccc1C(=O)OC,-37,-3,72*,5,0,-1
CCOC(=O)/C=C(\C)Sc1cc(O)c2ccccc2c1O,-11,.,.,0,34*,0
O=C(Nc1ccccn1)c1ccc2nc(-c3ccccc3)c(-c3ccccc3)nc2c1,-4,-10,6,5,-2,1
Cc1ccc(/C=N/NC(=S)NC(C)C)o1,-31,-37,72*,2,-3,0
CC(C)(C)SCCNC(=O)/C=C/c1ccc(F)cc1,-76,-68,-10,2,-5,-2
SMILES,KLF5 inh,aSyn UTR inh,APP 5UTR inh,BaF3 parental,IEC-6 tox,Ba/F3 V617F tox
COCCCNC(=S)NNC(=O)C1CC1c1ccc(C(C)(C)C)cc1 (centres undefined),-21,-100,-17,38*,-2,7
CN=c1scc(-c2ccc(F)cc2)n1/N=C/c1ccc(O)c(O)c1,-52,.,37,36*,12,98*
COc1ccc2[nH]c3c(c2c1)CCN1C(=O)N([C@@H](C)C(=O)NCc2ccco2)C(=O)[C@]31C,-21,25,.,.,-7,.
Cc1cccc(NC(=O)c2onc3c2CCCC3)n1,-51,86*,-158,-1,10,-1
CN1/C(=C\C(=O)c2cncc(Br)c2)C(C)(C)c2ccccc21,-32,1,-1,70*,-2,62*
CCOc1ccc(Br)cc1S(=O)(=O)N1CC(C)OC(C)C1 (centres undefined),-9,19,-16,3,4,-4
CCCCn1c(N)c(N(CC(C)C)C(=O)C2CCN(S(=O)(=O)c3ccc(C)c(C)c3)CC2)c(=O)[nH]c1=O,12,10,.,.,3,.
O=C(COC(=O)c1ccc(Cl)nc1)NNC(=O)c1ccc(Cl)cc1,.,-3,.,.,.,.
Cc1ccc(/C=C/C(=O)c2ccc(N3CCOCC3)cc2)s1,-61,-133,-106,2,8,-4
CCOC(=O)Cn1c2c(c(=N)c3c1CCC3)CCCC2,3,-15,3,9,-4,1
CC(C)(C)c1cc[n+](C2=C([O-])c3ccccc3C(=O)/C2=N\S(=O)(=O)c2ccccc2)cc1,-41,84*,.,-1,-10,7
C/C(=N/NC(=O)c1cccs1)c1c(C)[nH]n(-c2nc3ccccc3s2)c1=O,-80,-10,-87,49*,42*,48*
COc1cnc(-c2cccc(C(F)(F)F)c2)[nH]c1=O,-9,9,-5,5,-6,-2
COc1ccc(C)cc1NC(=O)c1nnn(Cc2cc(C)ccc2C)c1N,-4,30,13,0,4,-2
c1ccc(-c2cn3nc4c(nc3n2)CCCC4)cc1,-39,109*,-148,4,4,4
Oc1ccc(/C=N/Nc2nc(N3CCCCCC3)nc(N3CCCCCC3)n2)c(O)c1,-11,21,5,34*,0,47*
O=c1c2ccccc2nnn1Cc1ccc2ccccc2c1,-8,-28,8,89*,3,2
C=CCn1c(C)cc(C2=NNC(=NC(C)(C)C)SC2)c1C,-27,89*,-128,0,1,2
COc1ccc(-c2cc(CCCC(=O)NCCc3cc(OC)ccc3OC)no2)cc1,7,7,2,6,1,2
O=C(CSc1nnc(COc2ccc(Cl)cc2)o1)N1CCCC1,-8,12,.,.,-4,.
CCn1c(C)[n+](CC(O)COCC2CC=CCC2)c2ccccc21 (centres undefined),-16,-23,4,41*,-3,27*
Cc1ccc(N=Nc2ccc(O)c3ncccc23)cc1C,-27,74*,27,4,4,-1
CC1CN(C(=O)CCNC(=O)c2ccccc2Cl)CC(C)O1 (centres undefined),-16,7,.,.,-3,.
NC(=O)CCCn1c(C(=O)c2cc(Cl)c(N)c(Cl)c2)c2ccc([N+](=O)[O-])cc2[n+]1[O-],.,71*,.,.,.,.
COCC(C)n1c(SCc2cc(=O)n3cc(C)ccc3n2)nc2ccccc2c1=O (centres undefined),-13,64*,37,3,20,-5
C(=N\Nc1ccc2ccccc2n1)/c1ccc2c(c1)OCCO2,58,108*,-48,-1,4,-1
COc1ccccc1-c1nc(-c2ccccn2)no1,-11,77*,-98,23,18,20

# Compound activity from PubChem.
